Hit rate of the full screen: of about 5,500 compounds, about 2,000 (36%) were called active. Roughly 18% stayed inconclusive and do not appear here. Cut-off read from the data, not from the text of the source: active = normalized growth mostly below about 0.91 (no sharp cut-off); inconclusive = no clear call, values can overlap the other calls; inactive = mostly above about 0.92. The list shows a part of the results.
Test: chemical genetic growth profiling, strain panel (AID 1159580);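 note: tested at 20 µM; growth read once vehicle control cultures reached saturation at 30 °C; 1 = growth at the plate median or of vehicle wells; lower values mean less growth of the strain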
Settings: growth OD
[1] = S. cerevisiae deletion strains, locus YAL013W, strain DEP1, hits give low values
[2] = S. cerevisiae deletion strains, locus YBR229C, strain ROT2, hits give low values
[3] = S. cerevisiae deletion strains, locus YDL101C, strain DUN1, hits give low values
[4] = S. cerevisiae deletion strains, locus YDR150W, strain NUM1, hits give low values
[5] = S. cerevisiae deletion strains, locus YEL061C, strain CIN8, hits give low values
[6] = S. cerevisiae deletion strains, locus YGR078C, strain PAC10, hits give low values
[7] = S. cerevisiae deletion strains, locus YGR229C, strain SMI1, hits give low values
[8] = S. cerevisiae deletion strains, locus YHR030C, strain SLT2, hits give low values
[9] = S. cerevisiae deletion strains, locus YHR087W, strain rtc3, hits give low values
[10] = S. cerevisiae deletion strains, locus YJL187C, strain SWE1, hits give low values
[11] = S. cerevisiae deletion strains, locus YJR043C, strain POL32, hits give low values
[12] = S. cerevisiae deletion strains, locus YJR075W, strain HOC1, hits give low values
[13] = S. cerevisiae deletion strains, locus YLR039C, strain RIC1, hits give low values
[14] = S. cerevisiae deletion strains, locus YLR058C, strain SHM2 (second series), hits give low values
[15] = S. cerevisiae deletion strains, locus YLR085C, strain ARP6, hits give low values
[16] = S. cerevisiae deletion strains, locus YLR262C, strain YPT6, hits give low values
[17] = S. cerevisiae deletion strains, locus YML094W, strain GIM5, hits give low values
[18] = S. cerevisiae deletion strains, locus YMR219W, strain ESC1, hits give low values
[19] = S. cerevisiae deletion strains, locus YMR263W, strain SAP30, hits give low values
[20] = S. cerevisiae deletion strains, locus YMR307W, strain GAS1, hits give low values
[21] = S. cerevisiae deletion strains, locus YNL153C, strain GIM3, hits give low values
[22] = S. cerevisiae deletion strains, locus YNL298W, strain CLA4 (second series), hits give low values
[23] = S. cerevisiae deletion strains, locus YNL322C, strain KRE1, hits give low values
[24] = S. cerevisiae deletion strains, locus YNR030W, strain Alg12, hits give low values
[25] = S. cerevisiae deletion strains, locus YPL055C, strain LGE1, hits give low values
[26] = S. cerevisiae deletion strains, locus YPL241C, strain CIN2, hits give low values
[27] = S. cerevisiae deletion strains, locus YPR135W, strain CTF4, hits give low values
[28] = S. cerevisiae strains, strain wild type, hits give low values
[29] = S. cerevisiae deletion strains, locus YCL061C, strain MRC1, hits give low values

Measured: normalized growth

FC(F)(F)c1cc(Cl)c2nsnc2c1
inactive: [1] 1 | [2] 0.993 | [3] 1.01 | [4] 1 | [5] 0.99 | [6] 0.997 | [7] 1 | [8] 1.02 | [9] 1.01 | [10] 0.99 | [11] 0.998 | [12] 0.985 | [13] 0.991 | [14] 0.993 | [15] 1.01 | [16] 0.974 | [17] 1.06 | [18] 1 | [19] 1 | [20] 1.01 | [21] 0.996 | [22] 0.993 | [23] 0.995 | [24] 1.01 | [25] 1.03 | [26] 1.08 | [27] 1.03 | [28] 0.987

O=S(=O)(Nc1cc(Cl)c(Cl)cc1Cl)c1cc(C(F)(F)F)cc(C(F)(F)F)c1
inactive: S. cerevisiae deletion strains, locus YAR019C, strain CDC15, hits give low values 0.957 | S. cerevisiae deletion strains, locus YBL105C, strain PKC1, hits give low values 0.956 | S. cerevisiae deletion strains, locus YBR135W, strain CKS1, hits give low values 0.961 | S. cerevisiae deletion strains, locus YBR136W, strain MEC1, hits give low values 0.954 | S. cerevisiae deletion strains, locus YBR160W, strain CDC28, hits give low values 0.946 | S. cerevisiae deletion strains, locus YDL017W, strain CDC7, hits give low values 0.959 | S. cerevisiae deletion strains, locus YDL028C, strain MPS1, hits give low values 0.962 | [3] 0.972 | S. cerevisiae deletion strains, locus YDL108W, strain KIN28, hits give low values 0.966 | S. cerevisiae deletion strains, locus YDL132W, strain cdc53, hits give low values 0.963 | S. cerevisiae deletion strains, locus YDL214C, strain PRR2, hits give low values 0.924 | S. cerevisiae deletion strains, locus YDR052C, strain DBF4, hits give low values 0.941 | S. cerevisiae deletion strains, locus YDR054C, strain cdc34, hits give low values 0.953 | S. cerevisiae deletion strains, locus YDR226W, strain ADK1, hits give low values 0.956 | S. cerevisiae deletion strains, locus YDR477W, strain SNF1, hits give low values 0.919 | S. cerevisiae deletion strains, locus YER123W, strain YCK3, hits give low values 0.882 | S. cerevisiae deletion strains, locus YER133W, strain GLC7, hits give low values 0.937 | S. cerevisiae deletion strains, locus YFL009W, strain cdc4, hits give low values 0.959 | S. cerevisiae deletion strains, locus YFL029C, strain CAK1, hits give low values 0.955 | S. cerevisiae deletion strains, locus YFR003C, strain YPI1, hits give low values 0.964 | S. cerevisiae deletion strains, locus YFR019W, strain FAB1, hits give low values 0.916 | S. cerevisiae deletion strains, locus YFR028C, strain CDC14, hits give low values 0.958 | S. cerevisiae deletion strains, locus YGR040W, strain KSS1, hits give low values 0.9 | S. cerevisiae deletion strains, locus YGR052W, strain FMP48, hits give low values 0.913 | S. cerevisiae deletion strains, locus YGR092W, strain DBF2, hits give low values 0.892 | S. cerevisiae deletion strains, locus YHR079C, strain IRE1, hits give low values 0.897 | S. cerevisiae deletion strains, locus YHR082C, strain KSP1, hits give low values 0.899 | S. cerevisiae deletion strains, locus YHR205W, strain SCH9, hits give low values 0.946 | S. cerevisiae deletion strains, locus YIL147C, strain SLN1, hits give low values 0.963 | S. cerevisiae deletion strains, locus YJL095W, strain BCK1, hits give low values 0.963 | S. cerevisiae deletion strains, locus YJL128C, strain PBS2, hits give low values 0.969 | S. cerevisiae deletion strains, locus YJL157C, strain FAR1, hits give low values 0.892 | S. cerevisiae deletion strains, locus YJR016C, strain ILV3, hits give low values 0.968 | S. cerevisiae deletion strains, locus YJR066W, strain TOR1 (second series), hits give low values 0.92 | S. cerevisiae deletion strains, locus YJR066W, strain TOR1, hits give low values 0.976 | S. cerevisiae deletion strains, locus YKL048C, strain ELM1, hits give low values 0.906 | S. cerevisiae deletion strains, locus YKL067W, strain YNK1, hits give low values 0.935 | S. cerevisiae deletion strains, locus YKL101W, strain HSL1, hits give low values 0.902 | S. cerevisiae deletion strains, locus YKL193C, strain SDS22, hits give low values 0.963 | S. cerevisiae deletion strains, locus YKL203C, strain TOR2, hits give low values 0.955 | S. cerevisiae deletion strains, locus YLR133W, strain CKI1, hits give low values 0.903 | S. cerevisiae deletion strains, locus YLR403W, strain SFP1, hits give low values 0.916 | S. cerevisiae deletion strains, locus YML070W, strain DAK1, hits give low values 0.911 | S. cerevisiae deletion strains, locus YMR001C, strain CDC5, hits give low values 0.96 | S. cerevisiae deletion strains, locus YMR205C, strain PFK2 (second series), hits give low values 0.954 | S. cerevisiae deletion strains, locus YMR277W, strain FCP1, hits give low values 0.963 | S. cerevisiae deletion strains, locus YNL006W, strain LST8, hits give low values 0.966 | S. cerevisiae deletion strains, locus YNL020C, strain ARK1, hits give low values 0.89 | S. cerevisiae deletion strains, locus YNL161W, strain CBK1, hits give low values 0.962 | S. cerevisiae deletion strains, locus YNL183C, strain NPR1, hits give low values 0.916 | S. cerevisiae deletion strains, locus YNL207W, strain RIO2, hits give low values 0.948 | S. cerevisiae deletion strains, locus YNL222W, strain SSU72, hits give low values 0.962 | S. cerevisiae deletion strains, locus YNL307C, strain MCK1 (second series), hits give low values 0.874 | S. cerevisiae deletion strains, locus YOL078W, strain AVO1, hits give low values 0.959 | S. cerevisiae deletion strains, locus YOL136C, strain PFK27, hits give low values 0.871 | S. cerevisiae deletion strains, locus YOR061W, strain CKA2, hits give low values 0.93 | S. cerevisiae deletion strains, locus YOR119C, strain RIO1, hits give low values 0.983 | S. cerevisiae deletion strains, locus YOR231W, strain MKK1, hits give low values 0.913 | S. cerevisiae deletion strains, locus YOR329C, strain SCD5, hits give low values 0.963 | S. cerevisiae deletion strains, locus YPL031C, strain PHO85, hits give low values 0.917 | S. cerevisiae deletion strains, locus YPL153C, strain RAD53, hits give low values 0.921 | S. cerevisiae deletion strains, locus YPL204W, strain HRR25, hits give low values 0.881 | S. cerevisiae deletion strains, locus YPL209C, strain IPL1, hits give low values 0.952 | S. cerevisiae deletion strains, locus YPR025C, strain CCL1, hits give low values 0.962 | S. cerevisiae deletion strains, locus YPR106W, strain ISR1, hits give low values 0.946 | S. cerevisiae deletion strains, locus YPR111W, strain DBF20, hits give low values 0.944 | S. cerevisiae deletion strains, strain NNK1, hits give low values 0.956 | S. cerevisiae deletion strains, strain TSCII, hits give low values 0.956
active: [8] 0.71 | S. cerevisiae deletion strains, locus YLR113W, strain HOG1, hits give low values 0.818 | S. cerevisiae deletion strains, locus YPL256C, strain CLN2, hits give low values 0.813

O=S(=O)(NCc1ccc(F)cc1F)c1cccc(C(F)(F)F)c1
active: S. cerevisiae deletion strains, locus YDL134C, strain PPH21, hits give low values 0.894
inactive: [1] 0.969 | [2] 0.98 | [29] 0.972 | [3] 0.985 | [4] 0.911 | [5] 0.988 | [6] 0.976 | [7] 0.98 | [8] 0.946 | [9] 0.978 | [10] 0.972 | [11] 0.984 | [12] 0.947 | S. cerevisiae deletion strains, locus YKL190W, strain CNB1, hits give low values 0.977 | [13] 0.884 | [14] 0.979 | [15] 0.954 | [16] 0.844 | [17] 0.962 | [18] 0.979 | [19] 0.979 | [20] 0.899 | [21] 1.01 | [22] 0.968 | [23] 0.973 | [24] 0.986 | [25] 0.873 | [26] 0.982 | [27] 0.913 | [28] 0.98

O=S(=O)(c1ccc(Cl)cc1)c1cc(C(F)(F)F)cc(C(F)(F)F)c1
inactive: [1] 0.978 | [2] 0.983 | [29] 1 | [3] 1.01 | [4] 1.01 | [5] 0.963 | [6] 0.988 | [7] 0.98 | [8] 0.988 | [9] 0.986 | [10] 0.984 | [11] 0.989 | [12] 0.957 | [13] 0.954 | [14] 0.987 | [15] 0.935 | [16] 0.964 | [17] 0.978 | [18] 0.974 | [19] 1 | S. cerevisiae deletion strains, locus YNL128W, strain TEP1, hits give low values 0.972 | [21] 1.01 | [22] 1.03 | [23] 0.952 | [24] 0.955 | S. cerevisiae deletion strains, locus YOL006C, strain TOP1, hits give low values 0.97 | [25] 1.03 | [26] 0.992 | [27] 1.08 | [28] 0.976
